# Measurements reported in the supplement of paper PMC9588786.
# Several values for one entry are separate records, joined by “and”; a condition that tells them apart may be missing. Identical values can stand only once. ± gives the standard deviation of the averaged measurements.
# Tested on: HT-1080
# Assay: relative cell viability with RSL3 co-treatment (fraction of control); higher = stronger protection from RSL3-induced ferroptosis (higher viability)
# Details: 10 µM
# 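Also: viability read as CCK-8 absorbance at 450 nm in cells co-exposed to the GPX4 inhibitor RSL3, relative to a 0.01% DMSO vehicle control.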
row,Structure (SMILES),relative cell viability
1,O=C1NCCc2[nH]c(-c3ccncc3)cc21,0.69 ± 0.04
2,O=c1c(-c2ccc(O)cc2)coc2cc(O)cc(O)c12 [Genistein],0.76 ± 0.07
3,CCC(=O)Nc1cccc(Oc2nc(Nc3ccc(N4CCN(C)CC4)cc3OC)ncc2Cl)c1,0.803 ± 0.097
4,COCCOc1ccc2c(c1)ncn2-c1ccc2cccc(N3CCC(N)CC3)c2n1,0.82 ± 0.056
5,"CO[C@H]1C[C@@H]2CC[C@@H](C)[C@@](O)(O2)C(=O)C(=O)N2CCCC[C@H]2C(=O)O[C@H]([C@H](C)C[C@@H]2CC[C@@H](OP(C)(C)=O)[C@H](OC)C2)CC(=O)[C@H](C)/C=C(\C)[C@@H](O)[C@@H](OC)C(=O)[C@H](C)C[C@H](C)/C=C/C=C/C=C/1C [Ridaforolimus (Deforolimus, MK-8669)]",0.847 ± 0.14
6,CNC(=O)c1cc(Oc2ccc3nc(N[C@@H]4CCCC[C@H]4O)sc3c2)ccn1,0.767 ± 0.05
7,Cn1cc(-c2ccc3ncc(Cc4ccc5ncccc5c4)n3n2)cn1,0.727 ± 0.11
8,COc1ccc(-c2ccc3ncc4c(c3c2)n(-c2ccc(N3CCNCC3)c(C(F)(F)F)c2)c(=O)n4C)cn1,0.29 ± 0.087
9,CN(c1ccccc1CNc1nc(Nc2ccc3c(c2)CC(=O)N3)ncc1C(F)(F)F)S(C)(=O)=O,0.723 ± 0.045
10,Cc1cc(F)c(Nc2ncnc3cc(OCc4ccccc4)ccc23)cc1O,0.797 ± 0.021
11,OC(c1cc(-c2ccc(Cl)cc2)nc2ccccc12)C1CCCCN1 (stereo not drawn) [Vacquinol-1],0.0533 ± 0.035
12,C=CC(=O)Nc1cccc(Nc2nc(Nc3ccc(Oc4ccnc(C(=O)NC)c4)cc3)ncc2F)c1,0.6 ± 0.056
13,CS(=O)(=O)N1CCc2c(-c3cnc(N)nc3)nc(N3CCOCC3)nc21,0.85 ± 0.061
14,NC(=O)c1ccc(N(C(N)=O)c2c(F)cccc2F)nc1-c1ccc(F)cc1F,0.733 ± 0.042
15,COc1ccc(-c2cc3c(C)nc(N)nc3n([C@H]3CC[C@H](OCCO)CC3)c2=O)cn1,0.597 ± 0.16
16,FC(F)c1nc2ccccc2n1-c1nc(N2CCOCC2)nc(N2CCOCC2)n1,0.723 ± 0.14
17,Clc1ccc(Nc2nnc(Cc3ccncc3)c3ccccc23)cc1 [Vatalanib (PTK787) 2HCl],0.827 ± 0.047
18,COc1cc2ncnc(Nc3cccc(Cl)c3F)c2cc1OC(=O)N1CCN(C)C[C@H]1C,0.617 ± 0.025
19,C[C@H](Nc1ncnc2[nH]cnc12)c1cc2ccc(F)cc2nc1-c1ccccn1,0.59 ± 0.18

row,Structure (SMILES),relative cell viability
1,C[C@@H](Oc1cc(-c2cnn(C3CCNCC3)c2)cnc1N)c1c(Cl)ccc(F)c1Cl,0.7 ± 0.026
2,C#Cc1cccc(Nc2ncnc3cc4c(cc23)OCCOCCOCCO4)c1 [Icotinib],0.64 ± 0.075
3,COc1ccc(-c2ccc3c(N4CCOC[C@@H]4C)nc(N4CCOC[C@@H]4C)nc3n2)cc1CO,0.893 ± 0.13
4,CN(c1ncccc1CNc1nc(Nc2ccc3c(c2)CC(=O)N3)ncc1C(F)(F)F)S(C)(=O)=O,0.763 and 0.527
5,Cc1cnc(Nc2ccc(OCCN3CCCC3)cc2)nc1Nc1cccc(S(=O)(=O)NC(C)(C)C)c1,0.433 ± 0.093
6,CC(C)(O)CNc1ncc(-c2ccnc(Nc3ccnc(Cl)c3)n2)c(CC2CC2)n1,0.503 ± 0.031
7,CC(C)(C)NS(=O)(=O)c1cncc(-c2cc(F)c3nc(N)nn3c2)c1,0.803 ± 0.15
8,FC(F)(F)c1ccc(/C=C/c2nc(COc3ccc(CCCCn4ccnn4)cc3)co2)cc1 [Mubritinib (TAK 165)],0.653 ± 0.1
9,CNC(=O)c1cc(Oc2ccc(NC(=O)Nc3ccc(Cl)c(C(F)(F)F)c3)cc2)ccn1 [Sorafenib],0.693 ± 0.14
10,O=c1[nH]nc(Sc2ncc([N+](=O)[O-])s2)n1-c1ccc2c(c1)OCCO2,0.533 ± 0.045
11,CNC(=O)c1nn(C)c2c1C(C)(C)Cc1cnc(Nc3ccc(N4CCN(C)CC4)cc3)nc1-2,0.723 ± 0.16
12,COc1ncc(-c2ccc3nccc(-c4ccnnc4)c3c2)cc1NS(=O)(=O)c1ccc(F)cc1F,0.24 ± 0.14
13,CCc1cccc(CC)c1NC(=O)N1Cc2[nH]nc(NC(=O)c3ccc(N4CCN(C)CC4)cc3)c2C1,0.53 ± 0.087
14,CNC(=O)c1ccccc1Nc1nc(Nc2ccc(N3CCOCC3)cc2OC)ncc1Cl,0.247 ± 0.07
15,Cc1nc(Nc2ncc(C(=O)Nc3c(C)cccc3Cl)s2)cc(N2CCN(CCO)CC2)n1 [Dasatinib],0.553 ± 0.091
16,CNC(=O)c1cc(Oc2ccc(NC(=O)Nc3cc(C(C)(C)C)nn3-c3ccc4ncccc4c3)c(F)c2)ccn1 [Rebastinib (DCC-2036)],0.3 ± 0.085
17,COc1nccc(-c2c(-c3ccc(F)cc3)ncn2C2CCC(O)CC2)n1 (stereo not drawn),0.667 ± 0.16
18,Cn1ncc(Cl)c1-c1cc(C(=O)N[C@H](CN)Cc2ccc(F)c(F)c2)oc1Cl,0.753 ± 0.07
19,CO[C@@H](C)Cn1c(=O)n(C)c2cnc3ccc(-c4cncc(C(C)(C)O)c4)cc3c21,0.457 ± 0.13
